Measured values as given in PubChem BioAssay (NCI).
Compounds without any hit were thinned out: in the full panel of roughly 83,000, 20% have a hit.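 A percent growth of 40 corresponds to 60% growth inhibition; 0 means no net growth; -100 means all cells died. Active threshold: below 10.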 Activity calls are given as the source filed them.

Experiments:
Assay in all cases: NCI-60 one-dose screen, 48 h (100 = growth as untreated, 0 = no growth, -100 = all killed)
Details in all cases: 10 µM unless noted
HCT-15 colon = system: HCT-15 colon
HT29 colon = system: HT29 colon
SNB-19 CNS = system: SNB-19 CNS
U251 CNS = system: U251 CNS
PC-3 prostate = system: PC-3 prostate
SK-MEL-5 melanoma = system: SK-MEL-5 melanoma
UACC-62 melanoma = system: UACC-62 melanoma
LOX IMVI melanoma = system: LOX IMVI melanoma
SK-MEL-28 melanoma = system: SK-MEL-28 melanoma
SK-MEL-2 melanoma = system: SK-MEL-2 melanoma
EKVX NSCLC = system: EKVX NSCLC
SN12C renal = system: SN12C renal
UO-31 renal = system: UO-31 renal
TK-10 renal = system: TK-10 renal
ACHN renal = system: ACHN renal
CAKI-1 renal = system: CAKI-1 renal
A498 renal = system: A498 renal
CCRF-CEM leukemia = system: CCRF-CEM leukemia
MOLT-4 leukemia = system: MOLT-4 leukemia
SNB-75 CNS = system: SNB-75 CNS

Measured: growth

CC(C)CCSC1=CC(=O)c2ccccc2C1=O
inactive: HCT-15 colon 72% | HT29 colon 97% | SNB-19 CNS 92.3% | U251 CNS 86.3% | PC-3 prostate 37.8% | SK-MEL-5 melanoma 67.8% | UACC-62 melanoma 74% | LOX IMVI melanoma 38% | SK-MEL-28 melanoma 27.2% | SK-MEL-2 melanoma 83.1% | EKVX NSCLC 81% | SN12C renal 90.2% | TK-10 renal 103% | ACHN renal 11.2% | CAKI-1 renal 21.1% | A498 renal 98.4% | MOLT-4 leukemia 16%
active: UO-31 renal -63.5% | CCRF-CEM leukemia 0.242%

Cc1cccc(C[C@H](NC(=O)Nc2ccc(Cl)cc2F)C(=O)N[C@@H]2C(=O)N3C[C@H](O)C[C@H]3C(=O)N3CCCC[C@H]3C(=O)N[C@@H](C)C(=O)N3C[C@H](C)C[C@H]3C(=O)O[C@H]2C)c1
inactive: HCT-15 colon 27.9% | SNB-19 CNS 16.2% | U251 CNS 16.4% | EKVX NSCLC 24.6% | UO-31 renal 10.3% | TK-10 renal 29.2% | CCRF-CEM leukemia 31% | MOLT-4 leukemia 14.7%
active: HT29 colon -10.5% | PC-3 prostate 7.99% | SK-MEL-5 melanoma -70.4% | UACC-62 melanoma -26.1% | LOX IMVI melanoma 9.07% | SK-MEL-28 melanoma 0.552% | SK-MEL-2 melanoma 0.151% | SN12C renal 9.57% | ACHN renal 8.94% | CAKI-1 renal 8.12% | A498 renal -4.82%

O=C(Nc1cccnc1)c1ccc2ccc3ccc(C(=O)Nc4cccnc4)nc3c2n1
inactive: HCT-15 colon 19.9% | U251 CNS 12.2% | PC-3 prostate 33.2% | SK-MEL-5 melanoma 26.3% | UACC-62 melanoma 29% | LOX IMVI melanoma 14% | SK-MEL-28 melanoma 17.7% | SK-MEL-2 melanoma 25.8% | EKVX NSCLC 54.4% | SN12C renal 32.4% | UO-31 renal 36.3% | TK-10 renal 37.1% | ACHN renal 23.3% | CAKI-1 renal 10.7% | CCRF-CEM leukemia 28.5%
active: HT29 colon 7.42% | A498 renal -39.1%

O=C(Nc1cc(F)cc2cccnc12)c1cnc(N2CCNCC2)cn1
inactive: HCT-15 colon 40.5% | HT29 colon 36.8% | U251 CNS 63.6% | PC-3 prostate 63% | SK-MEL-5 melanoma 91.1% | UACC-62 melanoma 101% | LOX IMVI melanoma 65.8% | SK-MEL-28 melanoma 97.4% | SK-MEL-2 melanoma 104% | EKVX NSCLC 82.7% | SN12C renal 75% | UO-31 renal 29% | TK-10 renal 66.6% | ACHN renal 28.4% | CAKI-1 renal 52.4% | A498 renal 88.7% | CCRF-CEM leukemia 26.3% | MOLT-4 leukemia 24.5%

COc1ccc(/C=C/C=C\C(=O)c2ccc(-n3ccnc3)cc2)cc1
inactive: HCT-15 colon 91.3% | HT29 colon 93.4% | SNB-19 CNS 87.6% | U251 CNS 83.3% | PC-3 prostate 88.8% | SK-MEL-5 melanoma 88.6% | UACC-62 melanoma 79.1% | LOX IMVI melanoma 93.5% | SK-MEL-28 melanoma 104% | SK-MEL-2 melanoma 108% | EKVX NSCLC 96.6% | SN12C renal 90.7% | UO-31 renal 73.9% | TK-10 renal 96.3% | ACHN renal 94.4% | CAKI-1 renal 90.9% | A498 renal 73.3% | CCRF-CEM leukemia 80.2% | MOLT-4 leukemia 75%

NNC(=O)c1ccc(C(=O)NN)cc1
inactive: HT29 colon 97.9% | SNB-75 CNS 113% | SNB-19 CNS 103% | U251 CNS 93.2% | PC-3 prostate 114% | SK-MEL-5 melanoma 108% | UACC-62 melanoma 97.6% | LOX IMVI melanoma 102% | SK-MEL-28 melanoma 114% | SK-MEL-2 melanoma 122% | EKVX NSCLC 101% | SN12C renal 109% | UO-31 renal 87.1% | TK-10 renal 105% | ACHN renal 111% | CAKI-1 renal 105% | A498 renal 70.2% | CCRF-CEM leukemia 94.4%

O=c1cc(-c2ccccc2)oc2cc(OCc3cn(Cc4ccc(F)cc4)nn3)cc(O)c12
inactive: HT29 colon 100% [100 µM] | PC-3 prostate 76% [100 µM] | SK-MEL-5 melanoma 84.5% [100 µM] | LOX IMVI melanoma 78.5% [100 µM] | SK-MEL-28 melanoma 93.6% [100 µM] | EKVX NSCLC 60.1% [100 µM] | SN12C renal 58.1% [100 µM] | UO-31 renal 67% [100 µM] | CAKI-1 renal 58.7% [100 µM] | A498 renal 63.1% [100 µM] | CCRF-CEM leukemia 109% [100 µM] | MOLT-4 leukemia 95.5% [100 µM]
active: SNB-75 CNS -65.9% [100 µM] | SNB-19 CNS -32.7% [100 µM] | U251 CNS -16.9% [100 µM] | SK-MEL-2 melanoma -39.8% [100 µM] | TK-10 renal 0.593% [100 µM] | ACHN renal 5.21% [100 µM]

COc1ncc(-c2ccc3nccc(C#CCCCCC(=O)NO)c3c2)cc1NS(=O)(=O)c1ccc(F)cc1F
inactive: SN12C renal 15%
active: HT29 colon 7.04% | SNB-75 CNS -15.3% | SNB-19 CNS 4.98% | U251 CNS -14% | PC-3 prostate 7.68% | SK-MEL-5 melanoma -97.3% | UACC-62 melanoma -37.3% | LOX IMVI melanoma -69.4% | SK-MEL-28 melanoma -27.9% | SK-MEL-2 melanoma -60.7% | EKVX NSCLC 4.18% | UO-31 renal 8.08% | TK-10 renal -25.1% | CAKI-1 renal 6.12% | A498 renal -76.1% | CCRF-CEM leukemia -8.34% | MOLT-4 leukemia -18%

CCN(CCNc1ccc(C)c2sc3cc(Cl)ccc3c(=O)c12)CC(C)O (stereo not given)
inactive: SNB-75 CNS 66.5% | SNB-19 CNS 58.5% | U251 CNS 18% | PC-3 prostate 48.5% | SK-MEL-2 melanoma 40.7% | EKVX NSCLC 88.9% | SN12C renal 48.7% | TK-10 renal 76.7% | ACHN renal 44.7% | CAKI-1 renal 43.7% | A498 renal 51.4% | CCRF-CEM leukemia 36.8% | MOLT-4 leukemia 34.5%
active: HT29 colon -28.5% | SK-MEL-5 melanoma -98.1% | UACC-62 melanoma -70.3% | LOX IMVI melanoma -83.4% | SK-MEL-28 melanoma -64.5% | UO-31 renal -61.8%
